Measured values reported in ChEMBL document CHEMBL3988442, “University of Dundee, Small-Polar-MMV Screening Library” (2021).
For some assays here: Results with a measured potency or affinity are listed apart.

Key:
Parameters in all cases: scale not given: direction of the effect not stated beside the values
[1] = target: Protein translocase subunit SecA (Escherichia coli (strain K12)) (UniProt P10408); assay: Assay to Identify E. coli SecA ATPase Inhibitors; type: functional; conditions: 30 µM
[2] = target: T1, Ubiquitin-activating enzyme e1, putative (Leishmania donovani (strain BPK282A1)) (UniProt E9BSI1); assay: Leishmania donovani Ubiquitin Activating Enzyme (LdE1); type: functional; conditions: 30 µM
T1 sequence (whole entry): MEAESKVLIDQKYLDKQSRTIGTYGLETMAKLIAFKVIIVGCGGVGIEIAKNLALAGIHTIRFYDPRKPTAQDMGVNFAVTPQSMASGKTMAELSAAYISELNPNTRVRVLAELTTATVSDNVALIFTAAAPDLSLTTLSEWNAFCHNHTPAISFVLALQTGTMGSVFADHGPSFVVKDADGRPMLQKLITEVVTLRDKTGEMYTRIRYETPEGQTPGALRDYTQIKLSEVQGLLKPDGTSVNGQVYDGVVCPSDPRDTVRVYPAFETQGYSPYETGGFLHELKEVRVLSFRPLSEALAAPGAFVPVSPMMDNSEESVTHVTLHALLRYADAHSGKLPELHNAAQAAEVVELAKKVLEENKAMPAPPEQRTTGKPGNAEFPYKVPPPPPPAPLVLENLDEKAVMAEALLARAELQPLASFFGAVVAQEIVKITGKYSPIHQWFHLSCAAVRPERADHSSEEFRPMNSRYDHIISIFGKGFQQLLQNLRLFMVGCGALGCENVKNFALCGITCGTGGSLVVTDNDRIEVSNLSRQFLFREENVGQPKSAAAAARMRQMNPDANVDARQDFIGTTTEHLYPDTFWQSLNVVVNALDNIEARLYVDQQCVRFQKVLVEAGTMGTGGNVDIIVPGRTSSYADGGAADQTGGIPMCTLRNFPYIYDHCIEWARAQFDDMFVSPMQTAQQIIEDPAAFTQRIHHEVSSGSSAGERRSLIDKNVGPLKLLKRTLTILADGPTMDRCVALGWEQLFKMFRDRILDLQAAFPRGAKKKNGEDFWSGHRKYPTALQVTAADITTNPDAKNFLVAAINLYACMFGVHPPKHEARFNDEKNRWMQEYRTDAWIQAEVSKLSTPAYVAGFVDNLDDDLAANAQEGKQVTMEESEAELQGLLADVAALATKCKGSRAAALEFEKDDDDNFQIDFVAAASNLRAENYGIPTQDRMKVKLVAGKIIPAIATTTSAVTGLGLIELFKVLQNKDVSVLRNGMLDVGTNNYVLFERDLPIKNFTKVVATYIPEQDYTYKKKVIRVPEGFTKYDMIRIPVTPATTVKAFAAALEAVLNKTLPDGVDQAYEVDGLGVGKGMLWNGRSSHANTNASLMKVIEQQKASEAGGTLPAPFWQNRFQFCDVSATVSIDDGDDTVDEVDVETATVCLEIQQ

[3] = target: AMP-activated protein kinase, AMPK (Homo sapiens) (UniProt P54646+O43741+P54619+Q9UGJ0+Q9Y478+Q13131+Q9UGI9); assay: AMP-dependent Kinase enzyme assay. An in vitro enzyme assay that detects ADP turnover that is directly proportional to AMPK activity. This uses naive AMPK that is activated during the assay with MK-8722; type: functional; conditions: 30 µM
[4] = target: Sialic acid-binding Ig-like lectin 9 (Homo sapiens) (UniProt Q9Y336); assay: Hs-Siglec9 ALPHAscreen SOP 20170721; conditions: 10 µM
Sequence of Sialic acid-binding Ig-like lectin 9 (Homo sapiens) (Q9Y336 whole entry): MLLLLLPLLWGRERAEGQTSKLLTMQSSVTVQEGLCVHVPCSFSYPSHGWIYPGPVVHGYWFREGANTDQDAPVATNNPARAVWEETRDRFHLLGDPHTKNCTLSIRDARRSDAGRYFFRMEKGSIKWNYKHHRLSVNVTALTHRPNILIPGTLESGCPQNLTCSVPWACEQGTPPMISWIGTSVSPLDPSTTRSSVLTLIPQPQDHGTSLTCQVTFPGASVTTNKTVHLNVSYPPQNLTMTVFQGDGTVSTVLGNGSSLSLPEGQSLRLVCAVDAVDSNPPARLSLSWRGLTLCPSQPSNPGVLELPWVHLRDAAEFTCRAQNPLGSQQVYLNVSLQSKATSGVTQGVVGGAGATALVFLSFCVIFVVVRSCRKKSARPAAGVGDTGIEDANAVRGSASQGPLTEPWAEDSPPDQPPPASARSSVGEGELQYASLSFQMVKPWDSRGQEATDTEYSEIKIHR

[5] = test system: Trypanosoma cruzi; assay: Trypanosoma cruzi phosphomannomutase and mannose-1-phosphate guanylyltransferase assay; type: functional; conditions: 10 µM
[6] = target: T2, Arginase-2, mitochondrial (Homo sapiens) (UniProt P78540); assay: in vitro enzyme assay to detect the production of urea directly proportional to the activity of Arginase II; type: functional; conditions: 33.3 µM; further: in the data most compounds retested in dose-response had high values
T2 sequence (whole entry): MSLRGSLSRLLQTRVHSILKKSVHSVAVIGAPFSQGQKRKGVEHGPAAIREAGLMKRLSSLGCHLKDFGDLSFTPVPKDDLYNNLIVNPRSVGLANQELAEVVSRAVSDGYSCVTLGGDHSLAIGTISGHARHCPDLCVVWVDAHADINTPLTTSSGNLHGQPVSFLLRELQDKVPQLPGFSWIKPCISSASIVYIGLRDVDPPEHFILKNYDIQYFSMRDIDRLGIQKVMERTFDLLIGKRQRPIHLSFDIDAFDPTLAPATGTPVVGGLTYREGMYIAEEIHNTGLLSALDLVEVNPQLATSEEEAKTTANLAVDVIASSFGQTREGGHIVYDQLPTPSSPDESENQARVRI

[7] = target: T3, Proteasome subunit beta (Trypanosoma cruzi) (UniProt O96673); assay: Trypanosoma cruzi proteasome chymotrypsin-like activity (TcProtChymo) assay.; further: in the data most compounds retested in dose-response had high values; type: functional; conditions: 9.37 µM
T3 sequence (whole entry): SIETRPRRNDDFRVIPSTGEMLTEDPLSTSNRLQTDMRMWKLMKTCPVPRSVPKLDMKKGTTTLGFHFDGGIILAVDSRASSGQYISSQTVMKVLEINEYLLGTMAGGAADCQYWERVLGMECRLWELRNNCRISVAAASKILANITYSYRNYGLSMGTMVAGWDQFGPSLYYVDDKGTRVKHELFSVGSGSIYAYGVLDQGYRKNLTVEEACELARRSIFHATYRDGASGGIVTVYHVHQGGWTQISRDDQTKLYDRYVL

[8] = species: Homo sapiens; assay: To identify inhibition of the IFN signalling (Jak-Stat) pathway via expression of an eGFP reporter gene under the control of an IFN-stimulated response element (ISRE) containing MxA promoter.; type: functional; conditions: 30 µM
[9] = target: T4, Tyrosyl-tRNA synthetase, putative (Trypanosoma cruzi (strain CL Brener)) (UniProt Q4DSP6); assay: Trypanosoma cruzi tyrosyl tRNA synthetase (TcYRS) _High Tyrosine SOP; type: functional; conditions: 30 µM; further: in the data most compounds retested in dose-response had high values
T4 sequence (whole entry): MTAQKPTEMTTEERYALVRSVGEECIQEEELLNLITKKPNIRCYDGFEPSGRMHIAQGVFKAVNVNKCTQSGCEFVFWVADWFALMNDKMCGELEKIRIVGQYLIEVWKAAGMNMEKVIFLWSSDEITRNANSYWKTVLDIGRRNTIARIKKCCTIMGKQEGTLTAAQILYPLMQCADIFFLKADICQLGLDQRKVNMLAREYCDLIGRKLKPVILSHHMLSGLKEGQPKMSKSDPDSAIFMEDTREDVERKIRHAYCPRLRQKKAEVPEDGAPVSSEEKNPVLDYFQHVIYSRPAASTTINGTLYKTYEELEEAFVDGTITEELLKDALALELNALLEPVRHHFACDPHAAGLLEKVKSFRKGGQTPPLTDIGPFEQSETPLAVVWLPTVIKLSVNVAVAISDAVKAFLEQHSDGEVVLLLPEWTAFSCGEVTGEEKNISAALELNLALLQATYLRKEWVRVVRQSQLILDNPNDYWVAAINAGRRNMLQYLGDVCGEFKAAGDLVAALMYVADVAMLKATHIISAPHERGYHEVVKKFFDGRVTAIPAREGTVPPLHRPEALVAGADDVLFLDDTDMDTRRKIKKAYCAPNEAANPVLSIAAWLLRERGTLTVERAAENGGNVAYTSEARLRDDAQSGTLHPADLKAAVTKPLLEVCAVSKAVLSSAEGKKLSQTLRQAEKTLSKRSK

[10] = target: T4, Tyrosyl-tRNA synthetase, putative (Trypanosoma cruzi (strain CL Brener)); assay: Trypanosoma cruzi tyrosyl tRNA synthetase (TcYRS) SOP; type: functional; conditions: 30 µM
[11] = target: Chromo domain-containing protein 1 (Saccharomyces cerevisiae (strain ATCC 204508 / S288c) (Baker's yeast)) (UniProt P32657); assay: ScCHD-1 Enzyme Inhibition Assay; type: functional; conditions: 30 µM; further: in the data most compounds retested in dose-response had high values
Sequence of Chromo domain-containing protein 1 (Saccharomyces cerevisiae (strain ATCC 204508 / S288c) (Baker's yeast)) (P32657 whole entry, the tested form may be a part): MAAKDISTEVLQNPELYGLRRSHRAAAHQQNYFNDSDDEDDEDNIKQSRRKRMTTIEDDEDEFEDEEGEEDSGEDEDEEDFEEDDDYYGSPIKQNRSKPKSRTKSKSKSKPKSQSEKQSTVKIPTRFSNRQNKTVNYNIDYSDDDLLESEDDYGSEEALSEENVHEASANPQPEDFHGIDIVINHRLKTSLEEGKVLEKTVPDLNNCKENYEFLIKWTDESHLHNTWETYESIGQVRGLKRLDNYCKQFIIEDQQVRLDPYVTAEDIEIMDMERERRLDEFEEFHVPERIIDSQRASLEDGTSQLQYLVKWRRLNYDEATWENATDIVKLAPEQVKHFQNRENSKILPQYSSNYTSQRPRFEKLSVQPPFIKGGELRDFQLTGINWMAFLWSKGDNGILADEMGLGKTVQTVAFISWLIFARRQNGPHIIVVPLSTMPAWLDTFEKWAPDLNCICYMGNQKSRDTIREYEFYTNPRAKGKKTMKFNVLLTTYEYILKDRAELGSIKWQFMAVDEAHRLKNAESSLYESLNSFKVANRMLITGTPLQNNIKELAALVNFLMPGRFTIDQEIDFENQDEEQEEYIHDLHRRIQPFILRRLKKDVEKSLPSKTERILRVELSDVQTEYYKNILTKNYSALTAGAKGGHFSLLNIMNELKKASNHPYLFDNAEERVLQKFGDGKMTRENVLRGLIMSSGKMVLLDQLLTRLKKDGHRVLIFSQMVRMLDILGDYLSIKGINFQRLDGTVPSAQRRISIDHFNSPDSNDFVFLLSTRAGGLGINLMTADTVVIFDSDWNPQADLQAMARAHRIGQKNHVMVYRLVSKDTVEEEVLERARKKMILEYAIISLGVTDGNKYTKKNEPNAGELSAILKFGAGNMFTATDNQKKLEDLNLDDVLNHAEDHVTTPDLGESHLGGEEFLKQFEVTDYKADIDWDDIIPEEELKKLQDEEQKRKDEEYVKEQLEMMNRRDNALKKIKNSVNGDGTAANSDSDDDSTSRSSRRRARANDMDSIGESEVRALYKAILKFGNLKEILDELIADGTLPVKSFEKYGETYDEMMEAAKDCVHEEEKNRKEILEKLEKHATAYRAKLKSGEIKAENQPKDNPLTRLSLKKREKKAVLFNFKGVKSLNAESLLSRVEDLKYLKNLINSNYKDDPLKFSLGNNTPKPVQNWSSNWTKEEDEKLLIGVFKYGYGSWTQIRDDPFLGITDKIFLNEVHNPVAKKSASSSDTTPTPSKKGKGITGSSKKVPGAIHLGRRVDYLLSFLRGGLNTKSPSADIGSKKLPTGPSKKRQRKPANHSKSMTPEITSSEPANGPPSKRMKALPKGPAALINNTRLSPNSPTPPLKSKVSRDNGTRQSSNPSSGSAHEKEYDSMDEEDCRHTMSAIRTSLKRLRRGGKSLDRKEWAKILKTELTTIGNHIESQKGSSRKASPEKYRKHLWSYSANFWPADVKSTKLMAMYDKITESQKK

Sequence of Protein translocase subunit SecA (Escherichia coli (strain K12)) (P10408 whole entry): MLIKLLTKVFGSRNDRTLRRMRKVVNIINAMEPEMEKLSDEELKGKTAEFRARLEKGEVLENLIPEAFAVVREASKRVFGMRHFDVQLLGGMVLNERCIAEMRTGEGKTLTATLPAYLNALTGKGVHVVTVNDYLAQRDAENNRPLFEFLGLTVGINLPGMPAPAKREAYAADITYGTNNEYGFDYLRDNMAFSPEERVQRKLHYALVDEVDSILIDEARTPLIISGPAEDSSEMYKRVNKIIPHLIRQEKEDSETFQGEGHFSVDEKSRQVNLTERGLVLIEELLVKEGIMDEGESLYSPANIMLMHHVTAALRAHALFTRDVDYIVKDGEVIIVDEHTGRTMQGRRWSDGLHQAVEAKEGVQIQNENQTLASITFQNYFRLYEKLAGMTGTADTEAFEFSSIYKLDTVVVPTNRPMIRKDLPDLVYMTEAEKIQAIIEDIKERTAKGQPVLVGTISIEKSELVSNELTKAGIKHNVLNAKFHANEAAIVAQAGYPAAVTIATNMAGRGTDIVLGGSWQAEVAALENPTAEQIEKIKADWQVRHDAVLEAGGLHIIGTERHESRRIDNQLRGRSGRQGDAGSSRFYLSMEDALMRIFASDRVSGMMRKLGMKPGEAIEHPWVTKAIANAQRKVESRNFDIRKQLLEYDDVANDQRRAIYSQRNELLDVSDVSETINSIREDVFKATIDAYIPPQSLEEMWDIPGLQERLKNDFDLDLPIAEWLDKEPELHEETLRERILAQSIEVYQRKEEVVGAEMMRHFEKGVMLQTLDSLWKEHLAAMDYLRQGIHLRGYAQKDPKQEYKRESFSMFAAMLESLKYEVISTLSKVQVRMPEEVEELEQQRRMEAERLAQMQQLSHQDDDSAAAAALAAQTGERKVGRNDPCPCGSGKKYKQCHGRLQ

| SMILES | Percent Effect [1] [%] | Percent Effect [2] [%] | Percent Effect [3] [%] | Percent Effect [4] [%] | Percent Effect [5] [%] | Percent Effect [6] [%] | Percent Effect [7] [%] | Percent Effect [8] [%] | Percent Effect [9] [%] | Percent Effect [10] [%] | Percent Effect [11] [%] |
| --- | --- | --- | --- | --- | --- | --- | --- | --- | --- | --- | --- |
| COc1ccc(CCC(=O)Nc2cccnc2N2CCCC2)cc1Br | -6.14 | 8.11 | -7.1 | 0.341 | -5.57 | 2.81 | 3.42 | 13.8 | 5.42 | 6.17 | -2.84 |
| COc1ccc(CNCc2c(C)nn(C)c2N2CCOCC2)cc1 | -5.07 | 18.2 | -11.5 | 0.605 | 3.82 | 0.21 | 14.5 | -34.5 | 8.57 | 21.2 | -13 |
| CCC(CC)C(O)CNC(=O)Nc1cc(C)nn1C (stereo unspecified) | -6.46 | 5.06 | 0.487 | 6.21 | 6.7 | -1.9 | 5.16 | -23.6 | 1.48 | 16.5 | -6.04 |
| CC(C)CCC(C)NC(=O)c1ccc(OCC(N)=O)cc1 (stereo unspecified) | 0.307 | 10.8 | -4.08 | 5.06 | -2.7 | -1.43 | 10.5 | 11.1 | 5.82 | 12.2 | -4.44 |
| Cc1cccc(CNC(=O)CNc2cc(CO)ccc2Cl)c1 | -6.11 | 2.63 | 4.86 | -0.518 | -1.27 | 1.18 | 11 | -4.91 | 4.25 | 7.79 | -2.84 |
| Cc1cc(C(=O)N2CCCCC2c2nc(C)cs2)[nH]n1 (stereo unspecified) | -4.07 | 5.2 | 0.468 | -1.4 | 5.62 | -4.27 | -2.03 | -9.54 | 4.85 | 12.2 | 84.3 |
| COCCN(Cc1ccc(F)cc1Cl)C(=O)c1cccc[n+]1[O-] | -4.42 | -1.39 | 3.97 | -0.933 | -1.65 | 6.18 | 12.3 | -7.04 | 1.05 | 7.69 | -2.92 |
| CN(C)C(CNC(=O)c1cc2c([nH]c1=O)CCCC2=O)c1ccsc1 (stereo unspecified) | -5.23 | 16.2 | -3.65 | 17.4 | 4.55 | -0.554 | 2.51 | 1.27 | 5.94 | 18.3 | 45 |
| CN(CCO)C(=O)c1coc(CN2CCN(c3ccccc3F)CC2)n1 | -2.04 | 13.3 | -1.48 | 17.7 | -0.0974 | 49.5 | 20.2 | 11.4 | 6.01 | 21 | 97.1 |
| Cc1nc(C)n(CC2CN(CC(=O)Nc3cccnc3)CCO2)n1 (stereo unspecified) | -3.48 | 4.17 | 1.48 | -1.08 | -0.486 | 2.65 | 2.1 | -1.3 | 4.21 | 5.13 | 0.336 |
| OCC1CCCN1c1cc(N2CCC(OC3CCCC3)CC2)ncn1 (stereo unspecified) | -0.479 | 23.4 | -10.1 | -5.43 | 3.04 | 2.32 | 15.8 | -7.13 | 7.62 | 23.5 | -22.6 |
| Cc1cc(CN2CCN(c3nn4cc(C)nc4s3)CC2)on1 | -0.836 | 16.5 | 4.65 | 3 | -0.923 | 0.215 | 20.4 | 6.94 | 7.29 | 15.2 | -20.7 |
| CN(C)C(=O)C1CCCN1CCCNC(=O)c1ccccc1F (stereo unspecified) | -2.29 | 8.22 | -4.32 | 2.43 | -0.783 | 0.909 | 15.6 | 12.8 | 5.38 | 12.5 | -3.39 |
| O=C(NCCc1ccn(-c2ccccc2)n1)N1CCC1 | -2.79 | 15.6 | -0.615 | -16.6 | 1.67 | -2.32 | 25.5 | 4.57 | 5.71 | 25.9 | -20.8 |
| COCCC(=O)N1CC2(CCN(Cc3cccc(Cl)c3)CC2)C1 | -1.79 | 5.33 | 5.28 | 2.57 | -7.09 | 3.03 | 10.8 | 6 | 4.25 | 11.5 | -4.02 |
| CC(Cn1ccnc1)NC(=O)NCCc1ccc2c(c1)OCCO2 (stereo unspecified) | -3.57 | 18.2 | -10.2 | -0.77 | -10.1 | 0.712 | 15.7 | 31.7 | 4.85 | 2.44 | -8.39 |
